Measured values reported in PubChem BioAssay (EPA / NIEHS).
Where “and” joins values, the source holds several entries; their conditions need not be identical. Equal entries are not always repeated. Records with an inconclusive call do not appear. Some compounds were tested as several samples or in several runs, with calls that do not always agree. Calls of active or inactive are those of the source. How the source made its calls, unless noted: active means hit-call score of the fitted dose curve at least 0.9, where 1 is the maximum; inactive means score below 0.9.

Legend:
[1] = CCTE_Shafer_MEA_dev_active_electrodes_number: CCTE's Neural Network Formation Assay for Number of Active Electrodes, Shafer Lab (AID 2284040; active means hit-call score of the fitted dose curve at least 0.9, where 1 is the maximum;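 on AC50: potency for loss of active electrodes versus DMSO so lower counts are hits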)
In short: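 Developing rat cortical networks on MEAs, exposed DIV 0–12. Value is the AUC of active-electrode counts (≥5 spikes/min) from days 5, 7, 9, 12, relative to DMSO.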

[2] = CCTE_Shafer_MEA_dev_burst_rate: CCTE's Neural Network Formation Assay for Burst Rate, Shafer Lab (AID 2284042);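 on AC50: potency for loss of burst rate below DMSO control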
In short: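 Primary rat cortical neurons on PEI-coated 48-well MEA plates (laminin added with cells at plating) (16 electrodes/well), exposed from plating to day 12, dosing renewed at DIV 5 and 9. Burst rate averaged over active electrodes, recorded DIV 5, 7, 9, 12, summarized as AUC; loss versus DMSO.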

[3] = CCTE_Shafer_MEA_dev_bursting_electrodes_number: CCTE's Neural Network Formation Assay for Number of Bursting Electrodes, Shafer Lab (AID 2284043; active means hit-call score of the fitted dose curve at least 0.9, where 1 is the maximum;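 on AC50: potency is for loss of bursting electrodes relative to DMSO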)
In short: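 Rat cortical primary neurons, 48-well MEA, 16 electrodes/well; dosing DIV 0–12, re-dosed with full media change DIV 5, 9. Recordings DIV 5/7/9/12, AxIS adaptive spike detector; bursting electrode = ≥1 burst/2 min. AUC across days; loss of signal vs DMSO.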

[4] = CCTE_Shafer_MEA_dev_per_burst_interspike_interval: CCTE's Neural Network Formation Assay for Burst Interspike Interval, Shafer Lab (AID 2284044);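 further: mean spike spacing inside bursts as AUC over recordings on days 5 7 9 12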;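 on AC50: potency for a decrease of within-burst interspike interval below DMSO level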
In short: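 Spontaneous activity of maturing rat cortical networks is recorded on DIV 5, 7, 9 and 12 under chronic compound exposure beginning at plating. Endpoint: burst interspike interval well-mean, collapsed into trapezoidal AUC and fitted in the negative direction relative to DMSO.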

[5] = CCTE_Shafer_MEA_dev_inter_network_spike_interval_mean: CCTE's Neural Network Formation Assay for Mean Inter-network Spike Interval, Shafer Lab (AID 2284047)
In short: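 Primary rat cortical neurons on 16-electrode MEA wells, exposed from plating day 0 through DIV 12, compound renewed at DIV 5 and 9 media changes. Mean interval between network-spike peaks recorded DIV 5, 7, 9, 12; collapsed as trapezoidal AUC, fitted downward versus DMSO.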

[6] = CCTE_Shafer_MEA_dev_network_spike_number: CCTE's Neural Network Formation Assay for Number of Network Spikes, Shafer Lab (AID 2284048);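 further: synchronized bursts across electrodes counted on days 5 7 9 12 and integrated as AUC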;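 on AC50: fit as a loss of signal meaning fewer network spikes than DMSO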
In short: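 Rat cortical primary cultures on 48-well MEA (16 electrodes/well); continuous exposure DIV 0–12, full medium and treatment exchange DIV 5, 9. Readout: network spike count, AxIS adaptive detection, recordings DIV 5/7/9/12 collapsed to AUC; loss-of-signal fit, DMSO baseline.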

[7] = CCTE_Shafer_MEA_dev_network_spike_peak: CCTE's Neural Network Formation Assay for Mean Number of Electrodes in Network Spike, Shafer Lab (AID 2284049);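 on AC50: fitted for loss of signal meaning fewer electrodes in network spikes than DMSO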
In short: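 Network-spike peak electrode count from recordings on days 5, 7, 9 and 12 was combined as trapezoidal area under the curve. Rat cortical cultures were treated continuously from plating, with compound renewed at each feed (DIV 5, 9); fits versus DMSO.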

[8] = CCTE_Shafer_MEA_dev_spike_duration_mean: CCTE's Neural Network Formation Assay for Mean Spike Duration, Shafer Lab (AID 2284051);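 further: mean network spike duration pooled as area under curve over DIV 5 to 12 recordings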;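 on AC50: potency for a decrease in mean network spike duration versus DMSO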
In short: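 Primary rat cortical neurons on 16-electrode MEA wells (PEI-coated, laminin in plating drop), exposed from plating through DIV 12 with compound renewed at DIV 5 and 9. Mean network-spike duration recorded DIV 5, 7, 9, 12; trapezoidal AUC across days, DMSO baseline.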

[9] = CCTE_Shafer_MEA_dev_network_spike_duration_std: CCTE's Neural Network Formation Assay for Standard Deviation of Network Spike Duration, Shafer Lab (AID 2284052);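 further: area under curve of spike duration SD across recording days 5 to 12; hits are decreases in network spike duration SD versus DMSO vehicle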
In short: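 Primary rat cortical neurons on PEI-coated 16-electrode MEA wells, exposed from plating day 0 through day 12 with compound renewed at DIV 5 and 9. Network spike duration SD recorded on days 5, 7, 9, 12, collapsed as trapezoidal AUC; loss-of-signal fit versus DMSO.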

[10] = CCTE_Shafer_MEA_dev_per_network_spike_spike_percent: CCTE's Neural Network Formation Assay for Percent of Spikes in a Network Spike, Shafer Lab (AID 2284054)
In short: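 Read-out: percent of spikes falling in a 0.05 s window at network-spike peak, from spontaneous MEA recordings on days 5, 7, 9 and 12; trapezoidal AUC; loss of signal versus DMSO. Rat cortical cultures, compound present throughout.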

[11] = CCTE_Shafer_MEA_dev_LDH: CCTE's Lactate Dehydrogenase Assay for Cytotoxicity in the Neural Network Formation Assay, Shafer Lab (AID 2284068; active means hit-call score of the fitted dose curve at least 0.9, where 1 is the maximum;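 further: exposure for twelve days from plating with re-dosing on DIV 5 and 9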)
In short: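 Primary rat cortical neurons were plated on PEI/laminin MEA plates and exposed from day 0 for twelve days, with compound renewed at DIV 5 and 9. Cytotoxicity was determined by spectrophotometric LDH assay relative to DMSO.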

[12] = CCTE_Shafer_MEA_dev_AB: CCTE's Alamar Blue Assay for Cytotoxicity in the Neural Network Formation Assay, Shafer Lab (AID 2284083; active means hit-call score of the fitted dose curve at least 0.9, where 1 is the maximum;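 further: twelve days of exposure from plating with re-dosing on DIV 5 and 9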)
In short: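 Primary rat cortical neurons on PEI-coated 48-well MEA plates, 1.5 x 10^5 cells/well in laminin drop; compound exposure from day 0 of plating for twelve days, renewed at medium changes on DIV 5 and 9. Viability read as resazurin reduction by fluorescence, relative to DMSO.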

[13] = CCTE_Shafer_MEA_acute_LDH: CCTE's Lactate Dehydrogenase Assay for Cytotoxicity in the Neural Acute Assay, Shafer Lab (AID 2284086; active means hit-call score of the fitted dose curve at least 0.9, where 1 is the maximum;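 further: active means LDH release rises above DMSO vehicle level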)
In short: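 LDH absorbance at 490 nm in medium taken right after 40-min compound exposure; rat primary cortical neuron networks on MEA plates, days post-plating 13 or 15. Increase over DMSO baseline scored as cytotoxicity.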

[14] = CCTE_Shafer_MEA_dev_mutual_information_norm: CCTE's Neural Network Formation Assay for Mutual Information Normalization, Shafer Lab (AID 2284091);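 on AC50: mutual information between electrodes summarised as area under curve across four recording days; potency is for a decrease in mutual information relative to DMSO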
In short: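 Neurons from rat cortex were seeded at 1.5 x 10^5 cells/well onto PEI-coated MEAs in a laminin drop, then exposed to compound from day 0 for twelve days. Network recordings on four days gave mutual information, summarised by AUC relative to DMSO.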

[15] = CCTE_Deisenroth_AIME_384WELL_CTox_Inactive: Cytotoxicity Assessment (CTOX) in CCTE's 384-well Estrogen Receptor Transactivation Assay without AIME metabolic competence (metabolism negative), Deisenroth Lab (AID 2284039; active means hit-call score of the fitted dose curve at least 0.9, where 1 is the maximum;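 further: cell viability via live-cell protease substrate cleaved to fluorescent probe; cells exposed 24 h to medium preincubated 2 h with alginate-water beads without S9; loss of fluorescence signal means loss of viability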)
In short: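 VM7Luc4E2 cells, metabolism-negative arm: test chemicals (0.002–200 uM, 10 points) pre-incubated 2 h with alginate-water microspheres, then medium transferred to cells for 24 h. Viability read as protease-substrate cleavage to fluorescent probe; loss-of-signal, bidirectional fitting.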

[16] = target: Estrogen receptor (Homo sapiens) (UniProt P03372); experiment: CCTE_Deisenroth_AIME_384WELL_LUC_Shift: CCTE's 384-well Estrogen Receptor Transactivation Assay with AIME metabolic competence data shift (ERTA luciferase; difference in metabolism positive and negative), Deisenroth Lab (AID 2284041);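 further: shift is response with S9 minus without S9 so positive means metabolism raised ER signal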
Chain of Estrogen receptor (Homo sapiens) (P03372 whole entry, looked up): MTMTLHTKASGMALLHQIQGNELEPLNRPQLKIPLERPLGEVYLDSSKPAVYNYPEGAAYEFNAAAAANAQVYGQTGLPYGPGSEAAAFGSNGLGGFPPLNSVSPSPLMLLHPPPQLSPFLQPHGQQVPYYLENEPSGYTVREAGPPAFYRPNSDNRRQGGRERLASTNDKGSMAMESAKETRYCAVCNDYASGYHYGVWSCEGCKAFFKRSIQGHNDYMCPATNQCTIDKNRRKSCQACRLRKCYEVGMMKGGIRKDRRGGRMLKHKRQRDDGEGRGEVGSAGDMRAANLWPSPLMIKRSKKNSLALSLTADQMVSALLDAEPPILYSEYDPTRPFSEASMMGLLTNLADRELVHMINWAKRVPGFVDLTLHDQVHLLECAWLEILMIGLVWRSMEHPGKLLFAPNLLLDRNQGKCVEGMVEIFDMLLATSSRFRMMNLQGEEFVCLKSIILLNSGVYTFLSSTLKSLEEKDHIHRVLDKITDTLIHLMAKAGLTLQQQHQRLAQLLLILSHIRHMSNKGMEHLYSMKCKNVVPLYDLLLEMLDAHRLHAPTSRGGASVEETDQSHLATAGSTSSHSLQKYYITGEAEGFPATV
In short: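 Chemicals (0.002–200 uM, 10 points) pre-incubated 2 h with alginate-encapsulated induced male Sprague Dawley rat liver S9 or S9-free, then medium applied 24 h to VM7Luc4E2 cells; luciferase. Endpoint is per-concentration difference, S9-positive minus negative.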

[17] = UKN5_HCS_SBAD2_cell_viability: Viability Assessment in the University of Konstanz (UKN) Leist Lab Neurite Outgrowth Assay in human iPSC-derived immature Dorsal Root Ganglia Neurons (UKN5) (AID 2284056)
In short: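 iPSC-derived immature peripheral neurons (SBAD2) seeded on Matrigel with CHIR99021, SU5402 and DAPT, dosed 1 h later for 24 h. Viability from Hoechst H-33342 and calcein-AM live staining, high-content imaging; bidirectional fit versus DMSO.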

[18] = UKN5_HCS_SBAD2_neurite_outgrowth: University of Konstanz (UKN) Leist Lab Neurite Outgrowth Assay in human iPSC-derived immature Dorsal Root Ganglia Neurons (UKN5) (AID 2284070); details: actives raise or lower the signal
In short: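 Cryopreserved SBAD2 peripheral neurons were seeded at 100.000 cells/cm2 in N2-S/KSR medium containing CHIR99021, SU5402 and DAPT, then exposed to compounds for 24 h. Neurite area from calcein-AM high-content imaging was fitted bidirectionally against DMSO.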

Measured: AC50

CC[C@H](C)[C@H]1O[C@]2(C=C[C@@H]1C)C[C@@H]1C[C@@H](C/C=C(\C)[C@@H](O[C@H]3C[C@H](OC)[C@@H](O[C@H]4C[C@H](OC)[C@@H](O)[C@H](C)O4)[C@H](C)O3)[C@@H](C)/C=C/C=C3\CO[C@@H]4[C@H](O)C(C)=C[C@@H](C(=O)O1)[C@]34O)O2 (tested in a mixture with another compound)
active: [1] 3.93 nM and 1.65 nM | [2] 1.57 nM and 0.778 nM | [3] 3.82 nM and 1.05 nM | [4] 1.37 nM and 2.71 nM | [6] 27.5 nM and 2.25 nM | [7] 16.4 nM and 2.37 nM | [8] 3.01 nM and 0.926 nM | [9] 2.28 nM and 0.912 nM | [10] 0.259 µM | [11] 522 nM and 0.537 nM | [12] 7.85 µM | [14] 2.68 nM and 0.647 nM
inactive: [5] | [10] | [12] | [13]

CCC(C)Nc1c([N+](=O)[O-])cc(C(C)(C)C)cc1[N+](=O)[O-] (stereo not given)
inactive: [15]
active: [16] 8.77 µM

Cc1[nH]c(=O)n(C(C)(C)C)c(=O)c1Cl
inactive: [15]
active: [16] 66.1 µM

CC(C)(C)C(O)/C(=C\c1ccc(Cl)cc1Cl)n1cncn1 (stereo not given)
inactive: [16]
active: [15] 144 µM

COP(=S)(OC)Oc1ccc([N+](=O)[O-])cc1
inactive: [2] | [4] | [5] | [6] | [8] | [9] | [10] | [14]
active: [1] 20.2 µM | [3] 15 µM | [7] 23.4 µM | [12] 24.3 µM

O=C1c2ccccc2C(=O)N1SC(Cl)(Cl)Cl
inactive: [13]

CCc1ccc(C(=O)NN(C(=O)c2cc(C)cc(C)c2)C(C)(C)C)cc1
inactive: [15] | [16]

COP(=O)(OC)OC=C(Cl)Cl
inactive: [1] | [16] | [2] | [3] | [4] | [5] | [6] | [7] | [8] | [9] | [11] | [14]
active: [1] 5.4 µM | [2] 1.16 µM | [3] 0.659 µM | [4] 10.1 µM | [6] 983 nM | [7] 2.87 µM | [8] 1.45 µM | [9] 852 nM | [10] 1.99 µM | [11] 3.8 µM | [12] 30.4 µM | [14] 378 nM

O=[N+]([O-])/N=C1\NCCN1Cc1ccc(Cl)nc1
not listed: [12] | [13] | [15] | [16]
inactive: all other assays above
